{"source": "PubChem BioAssay (Tox21)", "note": "Inconclusive results are not listed. Entries that show only a call come without a potency. Active and inactive are the calls of the source. Calls follow the shape of the dose curve; as a rule, active = well fitted inhibition curve with a large enough effect in the repeat runs; inconclusive = weak or mixed curves; inactive = no such curve, though single readings can be large or run the other way. Potency is read from the fitted curve at half-maximal effect.", "data": [{"assay": "qHTS assay to identify small molecule antagonists of the thyroid receptor (TR) signaling pathway (AID 743065); also: nearly all actives have a fitted effect of over 55% in size", "details": "GH3.TRE-Luc, T3-stimulated luciferase inhibition, 23.5 h; series mostly up to 70.3 µM", "how_it_was_run": "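GH3.TRE-Luc rat pituitary cells (two TREs driving luciferase) were dosed with compound, then stimulated with 1 nM T3 (final) for 23.5 h at 37 C. ONE-Glo luminescence was the read-out, with CellTiter-Fluor fluorescence as the cytotoxicity counter-screen.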", "values": [{"smiles": "CCCCCCCC[Si](OCC)(OCC)OCC", "Potency": "inactive"}, {"smiles": "O=C(CN1CCN(Cc2ccc3c(c2)OCO3)CC1)N1c2ccccc2Sc2ccccc21", "Potency": "26.6 µM (active)"}, {"smiles": "O=C1c2ccccc2-c2ccccc21", "Potency": "inactive"}, {"smiles": "CC(C)COC(=O)/C=C/c1ccccc1", "Potency": "inactive"}, {"smiles": "CN(C1CCCCC1)S(=O)(=O)c1ccccc1N", "Potency": "inactive"}, {"smiles": "O=C1OC(=O)c2cc(Oc3ccc4c(c3)C(=O)OC4=O)ccc21", "Potency": "inactive"}, {"smiles": "Nc1cc(C(=O)O)ccc1Cl", "Potency": "inactive"}, {"smiles": "CCc1nccnc1C", "Potency": "inactive"}, {"smiles": "CC(=O)OCCCc1ccccc1", "Potency": "inactive"}, {"smiles": "CC(C)COC(=O)CCCCC(=O)OCC(C)C", "Potency": "inactive"}, {"smiles": "CCN1CN(CC)CN(CC)C1", "Potency": "inactive"}, {"smiles": "CCS(=O)(=O)CCn1c([N+](=O)[O-])cnc1C", "Potency": "inactive"}, {"smiles": "CC(C)=CC(C)(C)C", "Potency": "inactive"}, {"smiles": "OC[C@@H](O)[C@H](O)[C@@H](O)[C@@H](O)CO", "Potency": "inactive"}, {"smiles": "CCC(=O)OCCC(C)CCC=C(C)C", "note": "(centres undefined)", "Potency": "inactive"}, {"smiles": "FC(F)(F)c1ccc(Cl)cc1Cl", "Potency": "inactive"}, {"smiles": "CC(=O)c1ccc(OCC(=O)N2CCCCC2)cc1", "Potency": "inactive"}, {"smiles": "CCCCCCCCCCCCC", "Potency": "inactive"}, {"smiles": "COc1ccc(NS(=O)(=O)c2ccc(N)cc2)nn1", "Potency": "inactive"}]}]}
